# Columns and labels:
# Assay in all cases: DAPPL (digital affinity profiling via proximity ligation, sequencing); 10 mM Tris-HCl pH 7.5, 50 mM NaCl, 1 mM DTT, 4% glycerol, room temperature, 30 min; GST-TFs on glutathione beads, 16-mer random dsDNA library, 0.1% formaldehyde crosslink after washing; high values mean tight binding
# FLI1 = molecular target: T1, FLI1 (Homo sapiens, UniProt Q01543 1-452); conditions: protein: recombinant; tags: N-terminal GST; dsDNA, one strand shown
# T1 sequence: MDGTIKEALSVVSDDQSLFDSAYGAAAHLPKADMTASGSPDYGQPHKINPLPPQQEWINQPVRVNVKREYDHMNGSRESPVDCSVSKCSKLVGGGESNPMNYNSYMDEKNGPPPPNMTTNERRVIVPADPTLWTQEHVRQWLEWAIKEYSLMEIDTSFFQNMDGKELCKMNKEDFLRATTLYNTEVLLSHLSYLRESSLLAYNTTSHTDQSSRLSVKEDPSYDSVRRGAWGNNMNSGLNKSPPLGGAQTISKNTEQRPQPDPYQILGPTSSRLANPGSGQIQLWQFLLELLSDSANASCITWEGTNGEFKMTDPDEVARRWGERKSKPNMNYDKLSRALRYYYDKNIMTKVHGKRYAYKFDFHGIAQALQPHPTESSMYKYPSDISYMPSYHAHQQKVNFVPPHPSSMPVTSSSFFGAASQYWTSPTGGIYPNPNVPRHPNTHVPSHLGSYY
# Outline: (§1)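 Human transcription factors carrying a GST fusion were produced in yeast, bound to glutathione beads, tagged with DNA barcodes and pooled together with a tag-only sample. Each pool was held with 200 nmole of a random double-stranded 16-mer DNA library in Tris/NaCl/DTT/glycerol buffer for 30 min at room temperature, then washed, crosslinked in 0.1% formaldehyde, proximity-ligated with BsaI/T4 ligase (1 h, 37 °C), PCR-amplified and sequenced on an Illumina NextSeq500. Binding signal is the read frequency of each hexamer for a given factor divided by its frequency in the tag-only sample.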
# ELK1 = molecular target: T2, ELK1 (Homo sapiens, UniProt P19419 1-428); conditions: protein: recombinant; tags: N-terminal GST; dsDNA, one strand shown
# T2 sequence: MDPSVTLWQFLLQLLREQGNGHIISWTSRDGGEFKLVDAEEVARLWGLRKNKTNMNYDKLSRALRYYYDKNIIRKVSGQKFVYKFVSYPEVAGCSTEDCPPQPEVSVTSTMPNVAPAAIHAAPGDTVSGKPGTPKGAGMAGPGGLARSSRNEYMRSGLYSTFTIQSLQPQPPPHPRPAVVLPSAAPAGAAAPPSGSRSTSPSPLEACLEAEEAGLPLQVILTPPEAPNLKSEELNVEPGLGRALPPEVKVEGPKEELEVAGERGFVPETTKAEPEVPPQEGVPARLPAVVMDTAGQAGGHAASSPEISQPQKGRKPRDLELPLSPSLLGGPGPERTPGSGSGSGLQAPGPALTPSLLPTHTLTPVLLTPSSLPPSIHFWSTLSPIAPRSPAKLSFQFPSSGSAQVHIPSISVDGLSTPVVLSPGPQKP
# Outline: as §1
# GABPA = molecular target: T3, GABPA (Homo sapiens, UniProt Q06546 1-454); conditions: protein: recombinant; tags: N-terminal GST; dsDNA, one strand shown
# T3 sequence: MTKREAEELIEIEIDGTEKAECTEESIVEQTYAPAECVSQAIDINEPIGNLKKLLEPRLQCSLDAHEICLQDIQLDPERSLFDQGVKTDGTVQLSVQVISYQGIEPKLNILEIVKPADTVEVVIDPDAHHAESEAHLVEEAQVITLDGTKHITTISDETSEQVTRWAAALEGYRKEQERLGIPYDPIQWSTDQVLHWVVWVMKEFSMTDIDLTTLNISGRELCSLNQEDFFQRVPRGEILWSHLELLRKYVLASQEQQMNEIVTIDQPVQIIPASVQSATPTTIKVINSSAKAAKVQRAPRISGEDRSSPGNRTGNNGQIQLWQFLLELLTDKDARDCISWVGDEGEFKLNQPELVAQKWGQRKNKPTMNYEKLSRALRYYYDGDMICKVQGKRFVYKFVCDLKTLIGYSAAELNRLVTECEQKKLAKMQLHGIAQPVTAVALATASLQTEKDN
# Outline: as §1
# ERG = molecular target: T4, ERG (Homo sapiens, UniProt P11308 1-479); conditions: protein: recombinant; tags: N-terminal GST; dsDNA, one strand shown
# T4 sequence: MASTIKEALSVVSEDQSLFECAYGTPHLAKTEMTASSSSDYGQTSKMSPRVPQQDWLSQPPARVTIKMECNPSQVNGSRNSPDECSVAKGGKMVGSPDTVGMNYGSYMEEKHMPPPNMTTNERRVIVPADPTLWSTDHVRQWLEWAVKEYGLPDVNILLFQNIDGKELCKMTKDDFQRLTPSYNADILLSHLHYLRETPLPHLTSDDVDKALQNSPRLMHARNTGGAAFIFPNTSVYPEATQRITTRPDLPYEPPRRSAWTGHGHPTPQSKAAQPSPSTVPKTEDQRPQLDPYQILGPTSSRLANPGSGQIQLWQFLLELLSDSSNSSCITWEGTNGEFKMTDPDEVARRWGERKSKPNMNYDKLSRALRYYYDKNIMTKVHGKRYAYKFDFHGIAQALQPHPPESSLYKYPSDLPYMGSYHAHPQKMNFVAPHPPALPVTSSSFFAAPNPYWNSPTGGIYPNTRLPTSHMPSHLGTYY
# Outline: as §1
# ELF1 = ELF1 (Homo sapiens, UniProt P32519 1-619); conditions: protein: recombinant; tags: N-terminal GST; dsDNA, one strand shown
# Outline: as §1
# EHF = molecular target: T5, EHF (Homo sapiens, UniProt Q9NZC4 1-300); conditions: protein: recombinant; tags: N-terminal GST; dsDNA, one strand shown
# T5 sequence: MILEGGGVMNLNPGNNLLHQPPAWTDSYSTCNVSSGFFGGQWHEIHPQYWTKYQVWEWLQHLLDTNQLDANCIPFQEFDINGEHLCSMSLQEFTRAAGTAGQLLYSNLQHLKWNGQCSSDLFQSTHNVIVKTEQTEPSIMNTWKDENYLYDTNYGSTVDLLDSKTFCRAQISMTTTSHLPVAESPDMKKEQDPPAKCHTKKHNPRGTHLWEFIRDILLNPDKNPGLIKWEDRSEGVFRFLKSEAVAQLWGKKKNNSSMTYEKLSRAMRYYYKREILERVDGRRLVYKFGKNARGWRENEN
# Outline: as §1
# SPI1 = SPI1 (Homo sapiens, UniProt P17947 1-270); conditions: protein: recombinant; tags: N-terminal GST; dsDNA, one strand shown
# Outline: as §1
# SPIB = SPIB (Homo sapiens, UniProt Q01892 1-262); conditions: protein: recombinant; tags: N-terminal GST; dsDNA, one strand shown
# Outline: as §1
# ELK3 = molecular target: T6, ELK3 (Homo sapiens, UniProt P41970 1-407); conditions: protein: recombinant; tags: N-terminal GST; dsDNA, one strand shown
# T6 sequence: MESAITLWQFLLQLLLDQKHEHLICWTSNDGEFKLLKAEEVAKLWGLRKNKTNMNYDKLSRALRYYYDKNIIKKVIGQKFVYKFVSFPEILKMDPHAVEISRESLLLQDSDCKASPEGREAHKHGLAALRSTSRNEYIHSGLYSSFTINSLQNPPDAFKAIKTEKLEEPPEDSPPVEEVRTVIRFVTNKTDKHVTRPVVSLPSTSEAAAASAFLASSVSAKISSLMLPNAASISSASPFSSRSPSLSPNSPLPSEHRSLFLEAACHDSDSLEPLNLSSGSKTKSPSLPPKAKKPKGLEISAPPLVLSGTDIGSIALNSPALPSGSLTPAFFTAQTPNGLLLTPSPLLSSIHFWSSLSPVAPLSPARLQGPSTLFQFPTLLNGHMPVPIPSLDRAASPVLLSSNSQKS
# Outline: as §1
# FEV = molecular target: T7, FEV (Homo sapiens, UniProt Q99581 1-238); conditions: protein: recombinant; tags: N-terminal GST; dsDNA, one strand shown
# T7 sequence: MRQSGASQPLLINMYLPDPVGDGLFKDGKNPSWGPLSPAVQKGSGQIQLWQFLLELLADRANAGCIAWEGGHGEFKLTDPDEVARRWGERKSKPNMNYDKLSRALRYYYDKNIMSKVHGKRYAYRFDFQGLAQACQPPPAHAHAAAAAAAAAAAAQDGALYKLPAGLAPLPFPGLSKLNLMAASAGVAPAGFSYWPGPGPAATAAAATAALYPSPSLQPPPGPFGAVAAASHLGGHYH
# Outline: as §1
# ETV5 = ETV5 (Homo sapiens, UniProt P41161 1-510); conditions: protein: recombinant; tags: N-terminal GST; dsDNA, one strand shown
# Outline: as §1
# HSF1 = HSF1 (Homo sapiens, UniProt Q00613 1-529); conditions: protein: recombinant; tags: N-terminal GST; chain copies: 3; dsDNA, one strand shown
# Outline: as §1
# SPIC = molecular target: T8, SPIC (Homo sapiens, UniProt Q8N5J4 1-248); conditions: protein: recombinant; tags: N-terminal GST; dsDNA, one strand shown
# T8 sequence: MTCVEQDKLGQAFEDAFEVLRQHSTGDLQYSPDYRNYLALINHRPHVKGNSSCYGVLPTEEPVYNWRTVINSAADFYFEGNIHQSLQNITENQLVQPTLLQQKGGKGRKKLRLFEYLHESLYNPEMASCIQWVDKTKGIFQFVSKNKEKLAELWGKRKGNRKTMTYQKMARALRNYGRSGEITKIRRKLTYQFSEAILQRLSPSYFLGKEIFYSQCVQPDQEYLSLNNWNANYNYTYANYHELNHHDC
# Outline: as §1
# ELF4 = ELF4 (Homo sapiens, UniProt Q99607 1-663); conditions: protein: recombinant; tags: N-terminal GST; dsDNA, one strand shown
# Outline: as §1
# ELK4 = molecular target: T9, ELK4 (Homo sapiens, UniProt P28324-2 1-405); conditions: protein: recombinant; tags: N-terminal GST; dsDNA, one strand shown
# T9 sequence: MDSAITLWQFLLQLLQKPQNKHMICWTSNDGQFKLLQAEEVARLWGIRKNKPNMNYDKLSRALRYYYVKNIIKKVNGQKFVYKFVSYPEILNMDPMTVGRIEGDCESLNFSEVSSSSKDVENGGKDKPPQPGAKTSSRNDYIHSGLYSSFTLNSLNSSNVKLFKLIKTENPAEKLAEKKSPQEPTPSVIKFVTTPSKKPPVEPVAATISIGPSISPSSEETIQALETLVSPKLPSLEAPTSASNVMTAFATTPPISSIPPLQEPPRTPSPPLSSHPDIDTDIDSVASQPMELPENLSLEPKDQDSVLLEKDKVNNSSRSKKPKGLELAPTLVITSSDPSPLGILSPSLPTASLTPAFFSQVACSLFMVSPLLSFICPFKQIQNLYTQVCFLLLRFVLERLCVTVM
# Outline: as §1
# ELF3 = molecular target: T10, ELF3 (Homo sapiens, UniProt P78545 1-371); conditions: protein: recombinant; tags: N-terminal GST; dsDNA, one strand shown
# T10 sequence: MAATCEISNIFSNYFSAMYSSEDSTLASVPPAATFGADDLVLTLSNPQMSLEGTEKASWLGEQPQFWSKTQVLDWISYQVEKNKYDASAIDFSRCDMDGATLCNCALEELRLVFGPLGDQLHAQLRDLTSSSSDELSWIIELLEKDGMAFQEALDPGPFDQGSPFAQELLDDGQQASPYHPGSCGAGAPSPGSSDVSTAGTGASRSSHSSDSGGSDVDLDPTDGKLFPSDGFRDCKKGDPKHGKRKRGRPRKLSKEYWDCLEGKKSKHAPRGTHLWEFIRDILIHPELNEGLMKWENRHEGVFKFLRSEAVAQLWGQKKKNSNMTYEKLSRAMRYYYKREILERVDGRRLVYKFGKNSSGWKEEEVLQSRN
# Outline: as §1
# CRX = CRX (Homo sapiens, UniProt O43186 1-299); conditions: protein: recombinant; tags: N-terminal GST; dsDNA, one strand shown
# Outline: as §1
# ETV1 = ETV1 (Homo sapiens, UniProt P50549 1-477); conditions: protein: recombinant; tags: N-terminal GST; dsDNA, one strand shown
# Outline: as §1
# Chain of SPIB (Q01892 whole entry): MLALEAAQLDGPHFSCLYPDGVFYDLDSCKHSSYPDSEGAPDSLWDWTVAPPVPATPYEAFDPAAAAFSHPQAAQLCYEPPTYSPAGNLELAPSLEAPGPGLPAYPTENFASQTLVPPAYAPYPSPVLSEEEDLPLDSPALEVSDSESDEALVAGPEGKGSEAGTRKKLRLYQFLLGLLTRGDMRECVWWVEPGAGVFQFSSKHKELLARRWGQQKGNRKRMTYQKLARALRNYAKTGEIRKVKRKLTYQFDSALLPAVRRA
# Chain of ELF4 (Q99607 whole entry): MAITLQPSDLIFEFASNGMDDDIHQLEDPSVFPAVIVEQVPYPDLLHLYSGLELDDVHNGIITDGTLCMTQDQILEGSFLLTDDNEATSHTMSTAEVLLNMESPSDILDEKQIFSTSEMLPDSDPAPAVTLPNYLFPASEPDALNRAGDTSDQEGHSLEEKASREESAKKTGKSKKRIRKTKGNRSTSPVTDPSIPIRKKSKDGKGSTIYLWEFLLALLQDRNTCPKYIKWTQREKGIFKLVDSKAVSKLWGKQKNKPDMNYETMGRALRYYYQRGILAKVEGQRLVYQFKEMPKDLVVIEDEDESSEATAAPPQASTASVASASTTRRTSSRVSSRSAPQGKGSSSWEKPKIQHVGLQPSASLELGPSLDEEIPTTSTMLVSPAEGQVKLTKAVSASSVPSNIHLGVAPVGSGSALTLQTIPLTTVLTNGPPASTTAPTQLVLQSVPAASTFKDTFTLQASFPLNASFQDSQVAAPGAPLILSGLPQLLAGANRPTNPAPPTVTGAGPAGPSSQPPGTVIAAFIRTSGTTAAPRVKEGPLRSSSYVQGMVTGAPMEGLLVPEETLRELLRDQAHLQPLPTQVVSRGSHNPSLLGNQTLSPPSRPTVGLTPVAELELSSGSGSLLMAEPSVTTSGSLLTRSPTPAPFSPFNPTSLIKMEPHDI
# Chain of CRX (O43186 whole entry): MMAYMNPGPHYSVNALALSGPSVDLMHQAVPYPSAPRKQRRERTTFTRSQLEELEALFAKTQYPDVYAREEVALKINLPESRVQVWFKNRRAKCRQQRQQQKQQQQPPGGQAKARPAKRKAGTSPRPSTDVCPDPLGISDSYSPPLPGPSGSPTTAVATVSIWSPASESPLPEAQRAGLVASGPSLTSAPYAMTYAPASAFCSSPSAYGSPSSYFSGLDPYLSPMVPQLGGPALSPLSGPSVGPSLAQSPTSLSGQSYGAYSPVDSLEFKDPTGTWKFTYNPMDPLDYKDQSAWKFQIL
# Chain of ETV1 (P50549 whole entry): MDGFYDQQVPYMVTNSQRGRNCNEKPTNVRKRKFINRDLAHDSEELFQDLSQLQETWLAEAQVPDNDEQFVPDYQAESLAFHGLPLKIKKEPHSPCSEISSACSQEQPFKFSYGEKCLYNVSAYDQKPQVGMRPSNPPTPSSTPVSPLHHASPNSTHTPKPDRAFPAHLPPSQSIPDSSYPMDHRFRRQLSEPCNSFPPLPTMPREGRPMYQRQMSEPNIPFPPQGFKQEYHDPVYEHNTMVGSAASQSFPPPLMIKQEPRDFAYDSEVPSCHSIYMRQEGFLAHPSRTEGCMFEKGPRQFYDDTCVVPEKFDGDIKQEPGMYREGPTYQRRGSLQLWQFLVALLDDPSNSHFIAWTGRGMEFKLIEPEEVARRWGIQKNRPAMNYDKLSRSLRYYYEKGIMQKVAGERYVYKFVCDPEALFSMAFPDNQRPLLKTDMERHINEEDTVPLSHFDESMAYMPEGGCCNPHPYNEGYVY
# Chain of HSF1 (Q00613 whole entry): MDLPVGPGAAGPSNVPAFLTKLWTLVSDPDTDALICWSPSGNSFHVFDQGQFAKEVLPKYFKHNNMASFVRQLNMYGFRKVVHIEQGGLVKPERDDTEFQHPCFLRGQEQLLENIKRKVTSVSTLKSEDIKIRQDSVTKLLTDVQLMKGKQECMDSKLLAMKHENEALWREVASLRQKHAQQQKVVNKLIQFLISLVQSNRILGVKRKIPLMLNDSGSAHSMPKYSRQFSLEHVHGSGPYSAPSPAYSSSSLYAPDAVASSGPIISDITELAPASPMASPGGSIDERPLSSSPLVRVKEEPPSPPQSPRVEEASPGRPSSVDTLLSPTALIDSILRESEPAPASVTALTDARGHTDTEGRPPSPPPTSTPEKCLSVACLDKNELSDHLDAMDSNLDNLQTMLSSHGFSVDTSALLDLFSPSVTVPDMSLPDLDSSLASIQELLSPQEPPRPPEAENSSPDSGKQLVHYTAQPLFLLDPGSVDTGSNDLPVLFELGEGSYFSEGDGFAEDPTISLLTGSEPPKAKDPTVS
# Chain of ETV5 (P41161 whole entry): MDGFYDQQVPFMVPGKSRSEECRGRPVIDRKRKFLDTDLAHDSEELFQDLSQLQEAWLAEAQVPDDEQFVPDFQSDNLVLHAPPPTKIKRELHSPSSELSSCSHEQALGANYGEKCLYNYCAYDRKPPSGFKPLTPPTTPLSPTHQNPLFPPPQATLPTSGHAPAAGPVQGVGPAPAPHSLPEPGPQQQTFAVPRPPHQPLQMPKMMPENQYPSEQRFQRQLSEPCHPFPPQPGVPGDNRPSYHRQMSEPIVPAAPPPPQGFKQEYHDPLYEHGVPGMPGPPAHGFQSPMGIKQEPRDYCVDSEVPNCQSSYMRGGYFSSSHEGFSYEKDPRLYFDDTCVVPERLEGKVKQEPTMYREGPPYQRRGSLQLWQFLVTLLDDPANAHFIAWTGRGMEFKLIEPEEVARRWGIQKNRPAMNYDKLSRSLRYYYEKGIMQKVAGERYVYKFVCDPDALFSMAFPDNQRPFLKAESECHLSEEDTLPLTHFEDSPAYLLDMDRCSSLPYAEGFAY
# Chain of ELF1 (P32519 whole entry): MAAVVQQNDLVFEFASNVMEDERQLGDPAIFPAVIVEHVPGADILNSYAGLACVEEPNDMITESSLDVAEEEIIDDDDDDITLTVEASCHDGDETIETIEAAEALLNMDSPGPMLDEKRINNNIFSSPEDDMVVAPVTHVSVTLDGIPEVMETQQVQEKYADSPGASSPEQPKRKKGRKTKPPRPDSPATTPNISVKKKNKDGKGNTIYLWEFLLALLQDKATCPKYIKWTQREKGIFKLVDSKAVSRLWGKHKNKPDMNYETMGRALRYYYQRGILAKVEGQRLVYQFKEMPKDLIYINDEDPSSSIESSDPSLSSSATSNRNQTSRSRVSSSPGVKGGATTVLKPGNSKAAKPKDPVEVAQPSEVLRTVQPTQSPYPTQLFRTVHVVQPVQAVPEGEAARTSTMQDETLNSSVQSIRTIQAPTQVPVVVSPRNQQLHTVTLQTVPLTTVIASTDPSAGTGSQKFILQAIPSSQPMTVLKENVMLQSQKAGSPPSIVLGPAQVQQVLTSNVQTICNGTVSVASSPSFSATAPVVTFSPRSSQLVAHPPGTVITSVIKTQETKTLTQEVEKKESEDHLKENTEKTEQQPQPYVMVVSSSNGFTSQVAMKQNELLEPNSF
sequence,measurement,setting,value
ATAAAG,binding signal,FLI1,"1.01 fold enrichment (6-mer frequency, TF over GST control)"
same,binding signal,ELK1,"1.01 fold enrichment (6-mer frequency, TF over GST control)"
same,binding signal,GABPA,"1.05 fold enrichment (6-mer frequency, TF over GST control)"
same,binding signal,ERG,"1.12 fold enrichment (6-mer frequency, TF over GST control)"
same,binding signal,ELF1,"1.06 fold enrichment (6-mer frequency, TF over GST control)"
same,binding signal,EHF,"1.11 fold enrichment (6-mer frequency, TF over GST control)"
same,binding signal,SPI1,"1.21 fold enrichment (6-mer frequency, TF over GST control)"
same,binding signal,SPIB,"1.1 fold enrichment (6-mer frequency, TF over GST control)"
same,binding signal,ELK3,"1.12 fold enrichment (6-mer frequency, TF over GST control)"
same,binding signal,FEV,"1.04 fold enrichment (6-mer frequency, TF over GST control)"
same,binding signal,ETV5,"1.03 fold enrichment (6-mer frequency, TF over GST control)"
same,binding signal,HSF1,"1.27 fold enrichment (6-mer frequency, TF over GST control)"
same,binding signal,SPIC,"1.09 fold enrichment (6-mer frequency, TF over GST control)"
same,binding signal,ELF4,"1.08 fold enrichment (6-mer frequency, TF over GST control)"
same,binding signal,ELK4,"1.16 fold enrichment (6-mer frequency, TF over GST control)"
same,binding signal,ELF3,"1.02 fold enrichment (6-mer frequency, TF over GST control)"
same,binding signal,CRX,"1.53 fold enrichment (6-mer frequency, TF over GST control)"
same,binding signal,ETV1,"1.04 fold enrichment (6-mer frequency, TF over GST control)"
